In all, about 39,000 compounds went through this assay and about 220 (0.56%) showed activity. The sample as a whole holds a higher share of actives than the screen did. Values without a mark were called inactive.
What follows are compounds tested on Escherichia coli K-12 BW25113 (assay: relative growth (OD600 normalised to plate interquartile mean) (fraction); higher = less growth inhibition, active = 0.2 or less). Details: 50 µM; LB; incubation time: overnight (16-24 h).
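Note: Wild-type cells incubated without shaking, value is the mean of two biological replicates.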

| SMILES | relative growth |
| --- | --- |
| C[C@@H]1CN([C@H](C)CO)C(=O)c2cc(C#CCN(C)C)cnc2O[C@H]1CN(C)C(=O)CCN1CCCCC1 | 0.983 |
| CNC1C(O)C(NC)C2OC3(O)C(=O)CC(C)OC3OC2C1O.Cl.Cl (stereo not given) | 0.048 (active) |
| C[C@@H]1CN([C@@H](C)CO)C(=O)c2cc(NC(=O)Nc3ccc(C(F)(F)F)cc3)ccc2O[C@@H]1CN(C)S(=O)(=O)c1ccc(Cl)cc1 | 1.04 |
| Cc1ccc(S(=O)(=O)Nc2ccc3c(c2)C(=O)N([C@@H](C)CO)C[C@@H](C)[C@H](CN(C)C(=O)CCC(F)(F)F)OCCCC[C@H](C)O3)cc1 | 0.979 |
| C[C@H]1CN([C@@H](C)CO)C(=O)CCCn2cc(nn2)CO[C@@H]1CN(C)S(=O)(=O)c1cccc(C#N)c1 | 0.987 |
| COc1c(N2CCNC(C)C2)c(F)cc2c(=O)c(C(=O)O)cn(C3CC3)c12 (stereo not given) | 0.0431 (active) |
| Cc1cc(C2CCCCC2)n(O)c(=O)c1.NCCO | 0.0534 (active) |
| Cc1ccc(S(=O)(=O)N(C)C[C@H]2Oc3c(NC(=O)c4cnccn4)cccc3C(=O)N([C@H](C)CO)C[C@@H]2C)cc1 | 0.975 |
| CC1CCc2c(N3CCC(O)CC3)c(F)cc3c(=O)c(C(=O)O)cn1c23 (stereo not given) | 0.0484 (active) |
| Cc1noc(C)c1NC(=O)Nc1cccc2c1O[C@H](CN(C)Cc1ccc(Oc3ccccc3)cc1)[C@H](C)CN([C@H](C)CO)C2=O | 0.982 |
| CC[C@H](C)C[C@H](C)CCCCCCCCC(=O)N[C@H]1C[C@@H](O)[C@@H](NCCN)NC(=O)[C@@H]2[C@@H](O)CCN2C(=O)[C@H]([C@H](O)CCN)NC(=O)[C@H]([C@H](O)[C@@H](O)c2ccc(O)cc2)NC(=O)[C@@H]2C[C@@H](O)CN2C(=O)[C@H]([C@@H](C)O)NC1=O | 0.173 (active) |
| CO/N=C(\C(=O)N[C@@H]1C(=O)N2C(C(=O)O[C@@H](C)OC(C)=O)=C(COC(N)=O)CS[C@H]12)c1ccco1 | 1.01 |
| COc1ccc(S(=O)(=O)Nc2ccc3c(c2)C(=O)N([C@@H](C)CO)C[C@H](C)[C@@H](CN(C)S(=O)(=O)c2cn(C)cn2)OCCCC[C@H](C)O3)cc1 | 0.994 |
| COc1ccc(S(=O)(=O)Nc2ccc3c(c2)C(=O)N([C@@H](C)CO)C[C@@H](C)[C@@H](CN(C)S(=O)(=O)c2cn(C)cn2)O3)cc1 | 0.994 |
| Cc1cn([C@@H]2C[C@H](O)[C@@H](CO)O2)c(=O)[nH]c1=O | 0.988 |
| CCCCCCCCCCCCCCCC(=O)OCC(NC(=O)C(Cl)Cl)C(O)c1ccc([N+](=O)[O-])cc1 (stereo not given) | 0.559 |
| O=C(c1ccccc1F)N1CCNCC1 | 0.999 |
| C[C@H]1CN([C@@H](C)CO)C(=O)c2c(c3ccccc3n2C)-c2ccccc2CO[C@@H]1CN(C)Cc1cccc(F)c1 | 0.962 |
| CC1(C)SC2C(NC(=O)COc3ccccc3)C(=O)N2C1C(=O)[O-].[K+] (stereo not given) | 0.598 |
| C[C@@H]1CCCCO[C@H](CN(C)S(=O)(=O)c2ccc(F)cc2)[C@H](C)CN([C@@H](C)CO)C(=O)c2cc(NC(=O)Nc3ccc4c(c3)OCO4)ccc2O1 | 1 |
| Cc1ccc(S(=O)(=O)N(C)C[C@@H]2Oc3c(NC(=O)c4ccncc4)cccc3C(=O)N([C@@H](C)CO)C[C@H]2C)cc1 | 0.999 |
| C[C@H](CO)N1C[C@H](C)[C@H](CN(C)S(=O)(=O)c2ccc(Cl)cc2)Oc2ccc(NC(=O)CCCN(C)C)cc2C1=O | 0.989 |

| SMILES | relative growth |
| --- | --- |
| C[C@@H]1CCCCO[C@@H](CN(C)C(=O)Nc2ccc3c(c2)OCO3)[C@@H](C)CN([C@H](C)CO)C(=O)c2cc(NC(=O)Nc3ccc4c(c3)OCO4)ccc2O1 | 1.02 |
| CC(=O)O | 1.01 |
| C[C@H]1CN([C@@H](C)CO)S(=O)(=O)c2ccc(C3=CCCC3)cc2O[C@@H]1CN(C)S(=O)(=O)c1ccc(F)cc1 | 1.02 |
| CCCC[P+](CCCC)(CCCC)Cc1ccc(NC(=O)[C@@H](Cc2ccc3ccccc3c2)N=C(NC2CCCCC2)NC2CCCCC2)cc1 | 0.0386 (active) |
| Nc1nc(/C(=N/O)C(=O)N[C@@H]2C(=O)N3C(C(=O)O)=C(/C=C4\CCN([C@@H]5CCNC5)C4=O)CS[C@H]23)ns1 | 0.0367 (active) |
| Nc1nc(=O)c2nc(Br)n([C@@H]3O[C@@H]4COP(=O)(O)O[C@H]4[C@H]3O)c2[nH]1 | 1.03 |
| C[C@H]1CN([C@@H](C)CO)C(=O)c2cc(NC(=O)CCCCCC(=O)Nc3ccccc3N)ccc2O[C@H]1CN(C)CC1CCCCC1 | 0.97 |
| O=c1[nH]cc(N2CCCCC2)c(=O)[nH]1 | 1 |
| Cc1nnc(SCC2=C(C(=O)[O-])N3C(=O)C(NC(=O)Cn4cnnn4)C3SC2)s1.[Na+] (stereo not given) | 0.0433 (active) |
| C[C@H](CO)N1C[C@H](C)[C@H](CN(C)C(=O)Nc2ccc(F)cc2)OCCCC[C@H](C)Oc2ccc(NC(=O)C3CCOCC3)cc2C1=O | 0.981 |
| C[C@H]1CN([C@@H](C)CO)C(=O)c2cc(NC(=O)Nc3ccc(F)cc3)ccc2O[C@H]1CN(C)S(C)(=O)=O | 1.02 |
| C[C@@H]1CCCCO[C@@H](CN(C)C(=O)C2CCCCC2)[C@@H](C)CN([C@H](C)CO)C(=O)c2cc(NC(=O)CCC(F)(F)F)ccc2O1 | 0.92 |
| C[C@@H]1CN([C@@H](C)CO)S(=O)(=O)c2ccc(C#CC3CC3)cc2O[C@@H]1CN(C)C(=O)C1CCCCC1 | 1.01 |
| COCC(=O)Nc1ccc2c(c1)C(=O)N(C)C[C@@H](OC)[C@H](C)CN(Cc1ccccc1C(=O)O)[C@H](C)CO2 | 1.02 |
| COc1cc(CN)cc(OC)c1OC | 1 |
| Cc1ccc(S(=O)(=O)N(C)C[C@H]2OCCCC[C@H](C)Oc3ccc(NC(=O)Nc4ccccc4)cc3C(=O)N([C@H](C)CO)C[C@@H]2C)cc1 | 1.07 |
| COCCOC(=O)N1C(=O)[C@@]2(c3cc(C#Cc4ccc(OC)cc4)ccc31)[C@H](C(=O)N1CCN(c3ncccn3)CC1)[C@H]1C(=O)O[C@H](c3ccccc3)[C@H](c3ccccc3)N1[C@@H]2c1ccccc1OCCO | 1.07 |
| Fc1cccc2c(Cl)ccnc12 | 0.976 |
| C[C@@H]1CN([C@@H](C)CO)C(=O)Cc2cc(NC(=O)C3CCCCC3)ccc2O[C@H]1CN(C)C(=O)Nc1cccc2ccccc12 | 1.01 |
| CC(=O)NC[C@H]1CN(c2ccc(N3CCN(C(=O)CO)CC3)c(F)c2)C(=O)O1 | 0.38 |
| C[C@@H]1CN([C@@H](C)CO)C(=O)c2cc(NS(=O)(=O)c3cn(C)cn3)ccc2O[C@H]1CN(C)S(C)(=O)=O | 1.02 |
| NC[C@H]1CC[C@H](C(=O)N2CCC(c3ccncc3)CC2)CC1 | 1.03 |

| SMILES | relative growth |
| --- | --- |
| C[C@@H]1CN([C@H](C)CO)C(=O)c2ccccc2-c2ccccc2CO[C@@H]1CN(C)C(=O)Nc1cccc(F)c1 | 1.01 |
| C[C@H]1[C@H](NC(=O)/C(=N\OC(C)(C)C(=O)O)c2csc(N)n2)C(=O)N1S(=O)(=O)O | 0.0312 (active) |
| O=C1C=CC(=O)N1 | 0.0291 (active) |
| C[C@H](CO)N1C[C@H](C)[C@@H](CN(C)CC2CC2)Oc2c(NS(=O)(=O)c3cn(C)cn3)cccc2C1=O | 0.999 |
| CON=C1CN(c2nc3c(cc2F)c(=O)c(C(=O)O)cn3C2CC2)CC1CN.CS(=O)(=O)O (stereo not given) | 0.0419 (active) |
| COC1(NC(=O)C(C(=O)[O-])c2ccc(O)cc2)C(=O)N2C(C(=O)[O-])=C(CSc3nnnn3C)COC21.[Na+].[Na+] (stereo not given) | 0.0483 (active) |
| CC1=C(C(=O)O)N2C(=O)[C@@H](NC(=O)[C@@H](N)c3ccc(O)cc3)[C@H]2SC1 | 0.999 |
| C[C@@H]1CN([C@H](C)CO)C(=O)c2cc(NS(=O)(=O)c3ccccc3)ccc2O[C@@H]1CN(C)CC1CC1 | 1 |
| C=C(CC[C@@H](C)[C@H]1CC[C@@]2(C)C3=C(C[C@H](O)[C@]12C)[C@@]1(C)CC[C@@H](OC(=O)CC(=O)O)C(C)(C)[C@@H]1CC3)[C@@H](C)C(=O)O | 0.89 |
| C[C@H](CO)N1C[C@H](C)[C@@H](CN(C)C(=O)NC2CCCCC2)Oc2c(NC(=O)Nc3cccc4ccccc34)cccc2C1=O | 0.995 |
| CC1C(NC(=O)C(=NOC(C)(C)C(=O)O)c2csc(N)n2)C(=O)N1S(=O)(=O)O (stereo not given) | 0.0499 (active) |
| CCn1cc(C(=O)O)c(=O)c2ccc(C)nc21 | 1.02 |
| Cc1noc(C)c1NC(=O)N(C)C[C@H]1Oc2ccc(NS(=O)(=O)c3cn(C)cn3)cc2C(=O)N([C@H](C)CO)C[C@H]1C | 0.989 |
| C[C@H]1CN([C@@H](C)CO)C(=O)c2cc(NC(=O)C3CC3)ccc2O[C@@H]1CN(C)S(=O)(=O)c1cn(C)cn1 | 0.941 |
| NC(=O)c1cc[n+](CC2=C(C(=O)[O-])N3C(=O)C(NC(=O)Cc4cccs4)C3SC2)cc1 (stereo not given) | 0.634 |
| C[C@@H]1CN([C@@H](C)CO)C(=O)c2cc(NS(=O)(=O)c3cn(C)cn3)ccc2O[C@@H]1CN(C)Cc1ccncc1 | 0.994 |
| CC(C)CC#Cc1cnc2c(c1)C(=O)N([C@@H](C)CO)C[C@@H](C)[C@H](CN(C)C(=O)CCN1CCCCC1)O2 | 0.987 |
| CC1=C(C(=O)O)N2C(=O)[C@@H](NC(=O)[C@H](N)c3ccc(O)cc3)[C@H]2SC1 | 1.06 |
| C[C@@H]1CN([C@H](C)CO)C(=O)c2cc(NC(=O)Nc3ccc(F)cc3)ccc2O[C@@H](C)CCCCO[C@H]1CN(C)C(=O)Nc1ccc(C(F)(F)F)cc1 | 1 |
| NS(=O)(=O)c1ccc(O)c([N+](=O)[O-])c1 | 0.992 |
| CC(=O)N[C@H](C)c1cn(C)nc1C | 1.03 |
